The list is not random: actives were taken first. Their share in the collection is about 8%.
HCMV antiviral: qHTS Assay for inhibitors of the human cytomegalovirus (HCMV); HFF cells, HCMV-luciferase reporter, 72 h; hits give low values; activity change, negative = inhibition, % at 57.5 µM; actives 4.5% (n = 410,000); AID 1259415, 2018; in the data active = activity change below about -60%; inconclusive = no clear call, values can overlap the other calls; inactive = above about -39%; note: % is set by controls: 0 for no effect and ±100 for the full control effect
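HFF cells seeded 16 h at 37C, treated with compounds, infected with luciferase-reporter HCMV at MOI 1 PFU/cell; luciferase read at 72 h post infection, normalized to buffer-only and Salinomycin controls.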
SARS PLpro yeast: qHTS of Yeast-based Assay for SARS-CoV PLP; S. cerevisiae expressing SARS-CoV PLpro, growth rescue; Potency, µM (titrated, usually from 32.9 µM), for the others: top-dose activity, positive = growth rescue, actives largely listed as activators; actives 0.19% (n = 330,000); calls by dose curve; note: potency is the fitted concentration of half-maximal effect; 0% is about no effect; nearly all actives have a fitted effect of over 55% in size
HCV inhibitor: qHTS Assay for Inhibitors of Hepatitis C Virus (HCV); Potency, µM (series often up to 41.8 µM), inactives show at the top dose activity change, negative = inhibition, actives largely listed as inhibitors; actives 3.4% (n = 340,000); AID 651820, 2012; Huh7.5.1 HCVcc-Cre infection, luciferase reporter, 44 h; active = well fitted inhibition curve with a large enough effect; inconclusive = small, poorly fitted or top-dose-only effect, or another doubt; inactive = no such curve, though single readings can be large or run the other way; note: potency is the fitted concentration of half-maximal effect; % is set by controls: 0 for no effect and ±100 for the full control effect
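Infectious HCVcc-Cre (~0.5 moi) was added to cells just after compound, with cells seeded 4 h earlier at 1,000 per well. Luciferase activity after 44 h culture reported infection; substrate was incubated 15 min at room temperature before reading.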
Lassa entry inh: qHTS for Inhibitors of binding or entry into cells for Lassa Virus; Lassa virus pseudotype entry inhibition, cell reporter; Potency, µM (series often up to 37.9 µM), inactives show top-dose activity change, negative = inhibition, hits mostly inhibitors; actives 1.2% (n = 300,000); calls by dose curve; tested in HEK293 cells; note: potency is the fitted concentration of half-maximal effect; % is set by controls: 0 for no effect and ±100 for the full control effect; nearly all actives have a fitted effect of over 50% in size
Marburg entry inh: qHTS for inhibitors of binding or entry into cells for Marburg Virus | AID 540276, 2011 | Marburg virus pseudotyped entry inhibition, cell reporter | Potency, µM (highest dose often 37.8 µM), for the others: at the highest dose activity change, negative = inhibition, actives largely listed as inhibitors | actives 1.8% (n = 300,000); calls by dose curve; tested in HEK293 cells; note: potency is the fitted concentration of half-maximal effect; % is set by controls: 0 for no effect and ±100 for the full control effect
FMDV antiviral: High Throughput Screening for Foot and Mouth Disease Virus Antivirals; FMDV antiviral cell-based qHTS; Potency, µM (highest dose often 57.9 µM), for inactives: top-dose activity change, negative = inhibition, hits mostly inhibitors; actives 1.2% (n = 410,000); AID 1159524, 2015; calls by dose curve; tested in HEK293T cells; note: read-out not given here; potency is the fitted concentration of half-maximal effect; % is set by controls: 0 for no effect and ±100 for the full control effect; nearly all actives have a fitted effect of over 45% in size
* hit, by the source's call; ? = inconclusive; / = no result shown; ! = not confirmed by another sample; [ ] = remark or other dose.

SMILES	HCMV antiviral	SARS PLpro yeast	HCV inhibitor	Lassa entry inh	Marburg entry inh	FMDV antiviral
COc1ccc2nc(NC(=O)c3cc(=O)c4cc(C)cc(C)c4o3)sc2c1	-15.5	/	/	-2.3%[46.1 µM]	?	-4.0%
Cc1ccc(NC(=O)CCn2nc(C)c(S(=O)(=O)N3CCCCC3)c2C)cc1Cl	96.7	/	/	-0.2%[46.1 µM]	/	-17.1%
O=C(c1ccccc1)N1CCc2cc(CNS(=O)(=O)c3ccccc3Cl)ccc21	-78.1*	/	/	?	/	?
O=C(Nc1ccccc1C(=O)N1CCCCCC1)c1ccc(F)cc1	-101.7*	0.1%	11.4%	/	/	-0.2%
Cc1ccc([N+](=O)[O-])cc1S(=O)(=O)Nc1cccc(S(=O)(=O)Nc2ccccc2C(=O)O)c1	26.4	5.1%	21.6%	4.1%	-2.8%	-17.6%
CCCc1nc2ccc(C)cn2c1Cc1ccccc1C(F)(F)F	-69.1*	/	/	/	/	-16.9%
CCc1nnc(SCC(=O)Nc2cc(Cl)c(OC)cc2OC)c2cc3oc(C)cc3n12	8.6	/	/	?	/	-18.7%
CN1c2ccccc2[C@@]2(O)C(=O)[C@@]1(C)[C@H]1Cc3ccccc3[C@H]12	/	/	/	/	-0.3%[14.2 µM]	/
COc1cc(OC)c(NS(=O)(=O)c2c(C)nc3sc(C)cn3c2=O)cc1Cl	-11.1	/	/	2.9%[46.1 µM]	/	-26.8%
COc1ccccc1NC(=O)CN(C)S(=O)(=O)c1cc(C)ccc1OC	-15.6	-7.8%	-7.9%	-2.8%	1.0%	-2.0%
CC1(C)CC(=O)C2=C(C1)NC1=C(C(=O)c3ccccc31)C2c1cccnc1 (stereo not given)	?	0.5%	-15.7%	/	/	-18.2%
O=C(/C=C/c1ccc(Cl)cc1)Nc1ccc(CN2CCOCC2)cc1	-88.8*	26.3%	?	-23.5%[46.1 µM]	?	?
S=C(Nc1ccc(Oc2ccc(NC(=S)NC3CCCCC3)cc2)cc1)NC1CCCCC1	?	11.2µM*	?	?	?	12.8%
COc1ccc(Cl)cc1Nc1nc(C)cc(=O)[nH]1	40.0	-1.2%	10µM*	9.5%	-7.3%	-13.6%
CCS(=O)(=O)NCc1c(C)ncc2c1CCN(C(=O)c1ccc(F)cc1)C2	/	/	/	/	/	-14.9%
COc1cc(CN(C)CCc2ccccc2)ccc1OCc1ccccc1	-31.7	-0.2%	3.55µM*	-27.6%	18.3µM*	-20.5%
COCCNC(=O)CCCn1c(SCC(=O)c2ccc(Br)cc2)nc2c(sc3ccccc32)c1=O	5.9	/	/	1.1%[46.1 µM]	3.7%[46.1 µM]	-9.9%
COc1cccc(C2(CC(=O)N3CCCOc4c(cccc4OC)C3)CC(=O)N(C)C2=O)c1 (stereo not given)	/	/	/	/	/	1.1%
Cc1ccccc1Cn1c(SCc2ccc(C(=O)NC(C)c3ccccc3)cc2)nc2ccncc21 (stereo not given)	-20.5	/	/	-6.2%[46.1 µM]	?	-21.7%
CN(C)c1ccc(/C=N/NC(=O)C(=O)/C=C2\NC3(CCCC3)Cc3ccccc32)cc1	-62.8*	-1.1%	?	?	?	-18.7%
CN(C)c1ccc(NC(=O)Cn2cc(S(=O)(=O)Cc3ccccc3Cl)c3ccccc32)cc1	70.5	/	/	?	/	12.7%
N=c1c2c(n(Cc3ccc(F)cc3)c3c1CCC3)CCCC2	-99.6*	5.5%	-25.3%	/	/	?
Cc1ccc(NC(=O)c2ccc3c(c2)N(CC(=O)N2CCCCC2)C(=O)C(C)(C)O3)cc1	-19.5	-2.5%	5.62µM*	5.0%	-0.2%	-24.1%
CCN(CC)CCCNc1oc(/C=C/c2ccc(OC)c(OC)c2)nc1C#N	?	/	/	15.9%[46.1 µM]	-16.2%[46.1 µM]	-0.5%
COC(=O)[C@]1(C#N)[C@H](Cc2ccccc2)C(=O)N(Cc2ccc(Cl)cc2)[C@@H]1c1ccc(OC)cc1	-9.7	/	/	/	/	/
CCN1CCN(Cc2ccc(NC(=O)c3ccc(C)c(NC(=O)c4cccc5[nH]ccc45)c3)cc2C(F)(F)F)CC1	-98.7*!	0.3%	8.5%	/	/	17.8µM*!
Cc1cccc(C(=O)Nc2ccc3c(c2)nc(C)n3C)c1	-101.7*	-0.7%	19.9%	?	?	-18.9%
CCCCC1(Cc2ccc(OC)c([N+](=O)[O-])c2)C(=O)N(c2ccccc2)N(c2ccccc2)C1=O	?	-14.1%	?	?	14.1µM*	?
